Hits are enriched below; roughly 4.2% of the tested compounds scored in any of these assays.
RecA intein inh – inhibitors of M. tuberculosis RecA intein splicing; cell-free RecA intein splicing, fluorescence; inhibition, % (no concentration beside the values); P9WHJ3; 0.75% of 290,000 active; in the data active = inhibition above about 30%;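 also: 0% = vehicle wells and 100% = reference inhibitor control wells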
Target sequence (P9WHJ3 whole entry, looked up): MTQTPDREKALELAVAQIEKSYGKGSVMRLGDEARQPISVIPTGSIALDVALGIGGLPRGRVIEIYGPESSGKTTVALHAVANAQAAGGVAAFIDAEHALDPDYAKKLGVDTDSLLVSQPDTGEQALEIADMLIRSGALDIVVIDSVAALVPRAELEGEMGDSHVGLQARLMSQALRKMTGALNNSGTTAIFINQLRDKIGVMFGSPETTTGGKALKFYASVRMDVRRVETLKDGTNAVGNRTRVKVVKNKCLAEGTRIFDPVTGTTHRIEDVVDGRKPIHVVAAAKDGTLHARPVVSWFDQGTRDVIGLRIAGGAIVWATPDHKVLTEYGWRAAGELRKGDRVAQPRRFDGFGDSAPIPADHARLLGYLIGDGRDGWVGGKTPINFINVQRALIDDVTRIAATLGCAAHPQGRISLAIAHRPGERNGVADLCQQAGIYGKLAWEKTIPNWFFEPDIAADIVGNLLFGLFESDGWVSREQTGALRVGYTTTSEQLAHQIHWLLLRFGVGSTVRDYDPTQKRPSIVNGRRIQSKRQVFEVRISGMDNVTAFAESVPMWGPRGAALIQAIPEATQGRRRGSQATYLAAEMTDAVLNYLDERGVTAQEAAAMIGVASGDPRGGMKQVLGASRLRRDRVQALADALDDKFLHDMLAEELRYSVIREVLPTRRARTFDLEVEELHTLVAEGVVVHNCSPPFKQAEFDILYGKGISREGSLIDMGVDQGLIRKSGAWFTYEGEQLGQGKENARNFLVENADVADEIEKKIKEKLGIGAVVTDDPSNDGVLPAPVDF
Mtb FBA inh – inhibits M. tuberculosis FBA enzyme; P9WQA3; purified M. tuberculosis FBA, fluorescence read-out; inhibition, % at 1 µM; 2.3% of 360,000 active; AID 588726; in the data active = inhibition above about 27%;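 also: 0% = vehicle and 100% = reference inhibitor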
CCHF vOTU inh – blocks the CCHF virus ovarian tumor domain protease; CCHFV vOTU protease, Pep-AMC fluorescence; inhibition, % at 11.5 µM; 0.55% of 370,000 active; also: 0% = vehicle wells with enzyme and 100% = no enzyme wells
GDH-TPI inh – GDH-TPI coupled enzyme inhibition counter-screen; GDH-TPI coupled enzyme counterscreen, NADH absorbance; inhibition, % at 4.8 µM; 1.2% of 360,000 active; AID 588335;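 also: 0% = DMSO wells and 100% = wells lacking the enzyme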
An asterisk follows results filed as active; i = inactive; / = no result given; + = active, no number. Rule as the data show it, unless noted: active = inhibition above about 30%; inactive = the rest.

SMILES	RecA intein inh	Mtb FBA inh	CCHF vOTU inh	GDH-TPI inh
NC(c1ccccc1)c1csc(Nc2cc(Oc3ccccc3)ncn2)n1 (centres undefined)	/	-4.7	14.9	0.9
O=C(c1cccc(S(=O)(=O)N2CCCc3ccccc32)c1)N1CCN(c2ccccc2)CC1	/	4.3	21.4	2.6
Cc1ccccc1OCC(=O)Nc1nnc(-c2ccncc2)s1	0.2	18.4	-3.9	33.3*
COc1ccc(/C=N/N=C2/NC(=O)C(c3ccccc3)S2)c(OC)c1 (centres undefined)	-2.1	-4.2	17.4	31.5*
Cc1c(CCC(=O)NCCCN2CCCC2=O)c(=O)oc2c(C)c(O)ccc12	-45.1	+	-286.3	14.7
CN(C)c1ccc(/C=N\NC(=O)c2csnn2)cc1	0.3	-3.6	19.3	41.9*
CC1(C)Cc2nc(NCCN3CCOCC3)c(C#N)cc2CO1	0.5	1.2	18.4	1.4
Cc1ccc2oc(C(=O)Nc3ccc(S(=O)(=O)Nc4ncccn4)cc3)c(C)c2c1	-2.1	0.3	-2.7	3.8
C1CCN(c2nc3nonc3nc2NCC2CCOCC2)CC1	-15.8	3.6	/	52.0*
Cc1ccc2nc(-c3cccc(S(=O)(=O)N4CCCC4)c3)cn2c1	0.4	3.5	9.1	10.6
COc1cc(/C=N/NC(=O)c2cc(-c3cccc(OC(C)C)c3)nc3ccccc23)ccc1O	2.1	2.6	10.8	61.4*
CCOC(=O)Cc1csc(NC(=O)c2cc3c(s2)CCCC3)n1	1.8	-1.1	6.4	30.9*
COC(=O)c1ccc(COc2ccc(/C=C(\C#N)c3nc4ccccc4[nH]3)cc2OC)o1	-4.2	6.0	0.1	32.1*
CCOCCOc1cccc(C(=O)NC(C)c2ccc3ccccc3c2)c1 (centres undefined)	-1.2	2.5	11.3	8.4
CC(C)CC(C)N1CCC(n2nccc2NC(=O)CCc2ccccc2)CC1 (centres undefined)	-2.4	0.8	-5.2	-7.4
C[C@@H]1OC(C2CCCCC2)N(C)[C@H]2C[C@H]3c4[nH]c5ccccc5c4CCN3C[C@@H]12 (some centres undefined)	/	4.5	0.0	/
Nc1nc2nc(-c3cccs3)cc(C(F)(F)F)n2n1	i	+	-386.9	9.0
CNC(=O)N(O)C1N(/N=C/c2ccccc2F)C(=S)SC1(C)C (centres undefined)	-8.0	-4.3	-4.5	14.7
O=C(Nc1ccc(-c2nc3ncccc3o2)cc1)c1ccc(Br)o1	-4.9	14.3	-2.8	57.0*
c1ccc2c(c1)cc1ccc3cccc4ccc2c1c34	/	33.9*	-1.3	8.8
N#Cc1nc(-c2ccco2)oc1NCCN1CCOCC1	0.5	25.8	-13.0	7.4
CCN(CC)c1ccc(/C=C2\C(=O)NC(=O)N(Cc3ccco3)C2=O)cc1	-0.5	-10.4	3.6	31.4*
O=C(Nc1nc2ccccc2n1CCN1CCOCC1)c1ccc(COc2ccccc2Br)o1	7.1	4.0	-11.9	13.7
O=C(c1ccc(O)c(Br)c1)c1cc(Br)ccc1O	/	-5.1	10.2	34.9*
COc1ccc(CN2CCN(C(=O)c3c(-c4ccccc4)noc3C)CC2)cc1F	/	1.6	7.1	5.6
SMILES	RecA intein inh	Mtb FBA inh	CCHF vOTU inh	GDH-TPI inh
CN(C)/C=C1\N=C(c2cccs2)OC1=O	1.4	-0.8	7.9	48.6*
CCCCCn1c(-c2ccco2)nc2nc3ccccc3nc21	-47.1	+	-83.4	6.4
N#Cc1c(N)c(C(=O)c2ccccc2)n2c1CCCC2	-2.1	0.5	13.0	19.4
CC(C)(CNC(=O)CCC1CCCC1)CNC(=O)CCC1CCCC1	5.0	0.2	7.7	0.4
COc1ccc(-c2cc(C(=O)c3c(N)n(C)c(=O)n(C)c3=O)c3ccccc3n2)cc1	0.9	5.7	-8.9	35.4*
C[C@H](CO)N1C[C@H](C)[C@H](CN(C)C(=O)Nc2ccc(N3CCCCC3)cc2)OCc2cnnn2CCCC1=O	/	/	-9.4	/
CCOC(=O)c1nc2nc(-c3cccs3)cc(C(F)(F)F)n2n1	-3.5	113.6*	-57.6	18.0
O=c1oc2cc(O)ccc2c2oc3cc(O)ccc3c12	-15.7	+	-266.6	35.3*
CCOC(=O)C[n+]1ccc2c([nH]c3ccccc32)c1C	-71.9	134.9*	-176.2	3.5
COc1ccc2nc(-c3ccc(Cl)cc3)cc(C(=O)O)c2c1	0.4	+	-191.8	13.0
Nc1nc2ccc(-c3nc4ccccc4o3)cc2s1	4.8	+	-144.9	40.6*
Cc1cc(=O)oc2cc(OCC(=O)Nc3ccc(CN4CCOCC4)cc3)c(Cl)cc12	0.8	1.9	8.8	12.6
COc1ccc(C(=O)N/N=C(/C)c2cccc(NC(=O)c3ccncc3)c2)cc1OC	-1.9	-1.4	-5.3	5.2
Cc1ccc(C(=O)C2CCN(CC(=O)N3CC(C)CC(C)C3)CC2)cc1 (centres undefined)	/	/	-2.7	/
Cn1c(NNC(=O)/C=C/c2ccc3c(c2)OCO3)cc(=O)n(C)c1=O	/	9.6	-15.4	39.2*
Cc1cccc(C(=O)NC2CC3CCCC(C2)N3C(=O)Nc2ccccc2)c1 (centres undefined)	0.2	4.4	12.9	5.2
CNC(=O)Oc1ccc(-c2cn3cc(Cl)ccc3n2)cc1	2.1	16.1	-9.1	24.8
O=C(COc1ccc2c(-c3ccccc3)cc(=O)oc2c1)NCCCn1ccnc1	11.3	4.5	2.3	16.7
CCOC(=O)c1sc(=S)[nH]c1C	/	-2.6	14.7	30.7*
O=C(/C=C/c1ccccc1)Nc1ccc2c(c1)C(=O)NC2=O	-2.1	11.8	-4.6	26.1
CCOC(=O)[C@@]12CCC3=C1N(CCC3)C(=O)[C@H](CC(=O)NCc1ccc(C)o1)C2	/	/	2.5	/
CN1CCN(C2CN(Cc3cn(Cc4ccc(C(F)(F)F)cc4)nn3)S(=O)(=O)C2)CC1 (centres undefined)	/	/	-0.3	/
Cc1ccc(C(=O)N/N=C\c2ccc[nH]2)cc1[N+](=O)[O-]	3.0	1.3	5.9	48.0*
CNC(=O)c1sc(-c2cccnc2)nc1C	3.3	1.0	-4.7	6.8
C=C(C)Cn1c2ccc(NC(=O)NCc3ccccc3)cc2c(=O)n1C	/	166.2*	-204.2	-10.7
SMILES	RecA intein inh	Mtb FBA inh	CCHF vOTU inh	GDH-TPI inh
CC(/C=N/Nc1nnc(C)c(=O)[nH]1)=C\c1ccccc1	-0.9	-2.6	7.8	31.8*
NC(Cc1ccc(O)cc1)C(=O)NN=Cc1ccc(N(CCCl)CCCl)cc1 (centres undefined)	/	22.9	0.8	49.8*
COc1ccc2cc(/C(C)=N/NC(=O)C3CC3)ccc2c1	-0.1	+	-118.5	2.2
C[C@H](O)[C@@H]1CN2CCc3ccc(N4CCOCC4)cc3[C@@H]2C[C@@H]1N(C)C(=O)c1ccco1	/	/	-0.8	/
O=C(N/N=C/c1ccc([N+](=O)[O-])cc1)c1cccc(N2CCCC2=O)c1	-0.7	-2.9	8.8	40.2*
O=C(CSc1ncnc2c1nnn2Cc1ccc(F)cc1)NCC1CCCO1 (centres undefined)	38.6*	-1.6	-6.3	4.7
CCn1c(CNC(=O)c2ccco2)nnc1SCC(=O)Nc1cc(F)ccc1C	-0.6	-2.0	-17.3	3.4
COc1ccc(/C=C2\SC(=O)N(CC(=O)NNC(=O)c3ccccc3O)C2=O)cc1	-5.0	-1.3	16.3	33.0*
